Bioassay records deposited in PubChem BioAssay by several laboratories.
Shown are actives, neighbours in structure and some others; about 1.3% of the full set was active somewhere.
sdo1 growth = compounds rescuing growth of sdo1-depleted yeast, bone marrow failure model. AID 817. z-score at 10 µM. 140,000 compounds, 0.21% hits. S. cerevisiae sdo1-depleted JHY4D growth rescue, OD600 30 h; hits give high values; pdr5 snq2 efflux-pump mutant strain;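 active = z-score above 3 at both the 24 hr and the 30 hr optical density reads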
Phagocyt inh = blocks phagocytosis by macrophages | J774A.1 macrophage IgG-bead phagocytosis, imaging | inhibition, % at 5 µM | 110,000 compounds, 0.07% hits | AID 1029;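 active = inhibition above the mean of the plate negative controls plus 5 SD, cut at about 13% in these data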;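 note: phagocytic index as fraction of beads internalized from green versus red external bead signal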
CD11b adhes enh = enhancers of human CD11b/CD18 binding to fibrinogen | activation, % at 10 µM | P05107+P11215 | AID 1499 | 93,000 compounds, 0.07% hits | K562 CD11b/CD18 adhesion to fibrinogen, ATPlite luminescence;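 active = 10 µM primary screen giving 50% or more activity, confirmed by 40% or more on retest at that dose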
Target sequence (P05107 whole entry, looked up, other chains not shown): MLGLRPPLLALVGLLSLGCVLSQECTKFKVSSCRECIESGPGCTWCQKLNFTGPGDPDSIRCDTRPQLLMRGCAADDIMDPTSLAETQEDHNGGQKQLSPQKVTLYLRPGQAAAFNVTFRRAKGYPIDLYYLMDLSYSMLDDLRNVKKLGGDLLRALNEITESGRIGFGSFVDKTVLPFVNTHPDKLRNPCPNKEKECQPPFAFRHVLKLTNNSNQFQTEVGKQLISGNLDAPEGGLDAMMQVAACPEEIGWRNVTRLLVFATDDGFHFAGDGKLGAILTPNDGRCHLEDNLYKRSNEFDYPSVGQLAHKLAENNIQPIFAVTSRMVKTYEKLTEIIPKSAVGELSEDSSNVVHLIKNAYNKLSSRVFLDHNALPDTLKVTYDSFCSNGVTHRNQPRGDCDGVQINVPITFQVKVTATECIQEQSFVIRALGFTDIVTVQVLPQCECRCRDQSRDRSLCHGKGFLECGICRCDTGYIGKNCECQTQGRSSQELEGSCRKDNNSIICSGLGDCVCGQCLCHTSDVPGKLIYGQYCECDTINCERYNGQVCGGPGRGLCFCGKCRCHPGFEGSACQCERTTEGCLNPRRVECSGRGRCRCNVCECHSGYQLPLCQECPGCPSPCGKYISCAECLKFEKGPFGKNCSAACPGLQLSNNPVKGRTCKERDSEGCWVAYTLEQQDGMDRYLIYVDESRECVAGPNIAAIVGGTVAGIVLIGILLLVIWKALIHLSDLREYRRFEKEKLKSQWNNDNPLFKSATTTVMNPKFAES
CD11b adhes inh = CD11b/CD18-fibrinogen binding inhibition; K562 CD11b/CD18 adhesion to fibrinogen, ATPlite luminescence; Mn2+ added to activate the integrin; 93,000 compounds, 0.54% hits; inhibition, % at 10 µM; P05107+P11215;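 active = primary inhibition of 50% or more at 10 µM, then 40% or more on retest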
MRP1 act = activates MRP-1. viability increase, % at 10 µM. 140,000 compounds, 0.61% hits. AID 799. H69AR cells + doxorubicin, viability rescue, CellTiter-Glo;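 active = viability gain under doxorubicin at or above a set limit, the compound median plus 3 SD, cut at about 4.7% in these data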;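 note: MRP-1 overexpressing cells given doxorubicin 25 µM after compound pretreatment; 18-22 h compound pretreatment then 72 h with doxorubicin before readout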
MRP resist rev = reverses drug resistance mediated by MRP; H69AR cells + 2 uM doxorubicin, CellTiter-Glo, 72 h; differential viability (reversal), % at 10 µM; 85,000 compounds, 0.04% hits; AID 602;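 active = viability drop by adding the cancer drug above about 55%, with treated viability meeting a 40% cutoff, limit read from the data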;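 note: larger differential means the compound sensitizes cells more to doxorubicin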
Large screens that a line does not name were inactive; [ ] = remark or other dose.

NC(=O)COc1ccc(=O)n(-c2ccccc2)n1	none
Cc1cccc(NC(=O)c2ccc(N3CCCCC3)c([N+](=O)[O-])c2)n1	none (no result: MRP resist rev)
Cc1ccc(-c2nc(N/N=C/c3ccccc3[N+](=O)[O-])c3ccccc3n2)cc1	none (no result: Phagocyt inh, CD11b adhes enh, CD11b adhes inh, MRP resist rev)
COc1ccc(NC(=O)CN2CCC(Cc3ccccc3)CC2)cc1S(=O)(=O)N1CCOCC1	none (no result: CD11b adhes enh, CD11b adhes inh, MRP resist rev)
CCOC(=O)C(C)Sc1nnc(NC(=O)c2ccc(C)c([N+](=O)[O-])c2)s1 (configuration not stated)	CD11b adhes inh 66 (no result: MRP resist rev)
CC1=NN(C(=O)c2ccc(Br)cc2)C(O)(C(F)(F)OC(F)(F)F)C1 (configuration not stated)	CD11b adhes inh 93 (no result: MRP resist rev)
CCC1=NN(C(=O)c2ccc(C)cc2)C(O)(c2ccc(Br)cc2)C1 (configuration not stated)	MRP1 act 4.9 (no result: Phagocyt inh, MRP resist rev)
O=C(O)c1ccoc1CN1CCCCC1	none (no result: Phagocyt inh, CD11b adhes enh, CD11b adhes inh)
Cc1cccc(-c2nc(CSCC(=O)N3CCN(Cc4ccc5c(c4)OCO5)CC3)c(C)o2)c1	CD11b adhes inh 81
CC(=O)Nc1cc2c(cc1NC(=O)Cn1nc(-c3ccc4c(c3)OCCO4)ccc1=O)OCCO2	none (no result: MRP resist rev)
Cc1cc(NC(=O)CN2C(=O)S/C(=C\c3ccccc3)C2=O)no1	MRP1 act 5.1 (no result: Phagocyt inh, MRP resist rev)
O=C(CSc1nnnn1C1CC2CCC1C2)Nc1ccnc2ccccc12 (configuration not stated)	CD11b adhes inh 100
COc1cccc(N2CCN(c3ccc(S(=O)(=O)N4CCCC4)cc3)CC2)c1	none (no result: MRP resist rev)
Cc1nn(Cc2ccccc2)c(C)c1NC(=O)CSc1n[nH]c(C)c1[N+](=O)[O-]	none (no result: CD11b adhes enh, CD11b adhes inh, MRP resist rev)
O=C(CNC(=O)c1ccc(S(=O)(=O)N2CCCC2)cc1)N/N=C/c1c(Cl)cccc1Cl	none (no result: CD11b adhes enh, CD11b adhes inh, MRP resist rev)
COc1ccc(NC(=O)CC2C(=O)N(c3ccc(F)cc3)C(=S)N2NC(=O)c2ccc(Cl)cc2)cc1 (configuration not stated)	MRP1 act 4.8 (no result: CD11b adhes enh, CD11b adhes inh, MRP resist rev)
Cc1nn(Cc2ccccc2)c(C)c1NC(=O)c1cc(-c2cccs2)on1	MRP1 act 4.8
CCOC(=O)c1sc(-c2ccc(F)cc2)cc1NC(=O)Nc1ccccc1OC	MRP1 act 9.0 (no result: MRP resist rev)
Cc1noc(C)c1C(=O)Nc1ccc(F)c(F)c1	none
O=S(=O)(Nc1nc2ccccc2nc1N1CCN(c2ccccn2)CC1)c1ccc(Cl)cc1	CD11b adhes inh 102.2 (no result: MRP resist rev)
CCCCNC(=O)c1nc2ncc(Br)cn2n1	Phagocyt inh 193
Oc1ccc(Oc2ncc(Cl)cc2Cl)cc1	none
COC(=O)N/N=C/c1ccc(-c2cc(Cl)ccc2Cl)o1	MRP1 act 4.9 (no result: MRP resist rev)
Cc1[nH]nc2c1C(CCc1ccccc1)C(C#N)=C(N)O2 (configuration not stated)	none (no result: MRP resist rev)
CCCS(=O)(=O)c1c(S(=O)(=O)CCC)c2c(N)cccn2c1C(=O)c1ccc(Br)cc1	none (no result: Phagocyt inh, CD11b adhes enh, CD11b adhes inh)
COc1ccc(N(C(=O)Cn2cnc3ccccc32)C(C(=O)NC2CCCCC2)c2ccccc2)cc1 (configuration not stated)	MRP1 act 13 (no result: MRP resist rev)
Cc1sc2nc3c(SC(C)C(=O)O)cc(C(=O)c4ccccc4O)cn3c(=O)c2c1C (configuration not stated)	none (no result: CD11b adhes enh, CD11b adhes inh, MRP resist rev)
CCN1/C(=C/c2cc[n+](C)cc2)C=Cc2cc(C)ccc21	none (no result: CD11b adhes enh, CD11b adhes inh, MRP resist rev)
COC(=O)c1ccccc1NC(=S)NC(=O)COc1ccccc1	none (no result: MRP resist rev)
O=C(Nc1ccccc1-c1nnc(SCc2ccc(Cl)cc2)o1)c1ccccc1	none (no result: MRP resist rev)
O=C(c1oc(=O)c2ccccc2c1-c1ccccc1)N1CCN(C2CCCCC2)CC1	none
Cc1cc(C)n(CCC(=O)N/N=C/c2ccccc2O)n1	MRP1 act 5.6 (no result: MRP resist rev)
CC(C)CN1C(=O)c2ccc(C(=O)Nc3ccncc3)cc2C1=O	CD11b adhes inh 82
Brc1ccc(OCc2nc(-c3ccccn3)n[nH]2)cc1	MRP1 act 8.4
CN(C)C(CNc1nnnn1-c1ccccc1)c1ccco1 (configuration not stated)	none
COC(=O)c1cc(Br)c(=O)n(CCC2=CCCCC2)c1	none
CC(CCc1ccccc1)NC(=O)c1nnc(Cc2ccc(Cl)cc2)o1 (configuration not stated)	MRP1 act 9.9
CCOC(=O)Cc1csc(NC(=O)c2c(-c3ccccc3)noc2C)n1	MRP1 act 4.9
O=[N+]([O-])c1ccc(O)c(/C=N/n2cnc3ccccc32)c1	CD11b adhes inh 103.6, MRP1 act 5.2 (no result: MRP resist rev)
COc1cccc(C2CC(c3cccs3)=NN2C(=O)CSC2=NN3CCCC(=O)N=C3S2)c1OC (configuration not stated)	none
NNC1=N[C@H]2CS(=O)(=O)C[C@H]2S1	none (no result: Phagocyt inh, MRP resist rev)
Cc1nonc1C(=O)N/N=C/c1cccc(O)c1	none (no result: CD11b adhes enh, CD11b adhes inh, MRP resist rev)
Cc1ccc(-c2nnc(SCC(=O)Nc3ccc4c(c3)oc3ccccc34)n2C)c(Cl)c1	CD11b adhes inh 60
O=C(NC(=S)Nc1ccccc1N1CCCCC1)c1ccc(-c2cccc([N+](=O)[O-])c2)o1	MRP1 act 8.0
O=C(CCCCl)NC1=NN(c2ccccc2)C(=O)C1	MRP1 act 7.3 (no result: Phagocyt inh, MRP resist rev)
O=C(COc1ccc(Br)cc1Br)NC(=S)N1CCCc2ccccc21	CD11b adhes inh 60 (no result: MRP resist rev)
CC(C)NC(=O)CSCc1ccccc1Cl	none
Cc1nn(Cc2c(F)c(F)c(F)c(F)c2F)c(C)c1NC(=O)c1ccc(COc2ccc(F)cc2)o1	MRP1 act 6.7 (no result: Phagocyt inh, CD11b adhes enh, CD11b adhes inh, MRP resist rev)
N#CC(c1ccccc1)c1ccc(C(=O)c2ccc(F)cc2)cc1 (configuration not stated)	CD11b adhes inh 87
COc1cccc(CNC(=O)c2cc3c(C)nc4ccccc4c3o2)c1	none
Cc1cccc(-c2cc3nc(-c4ccccc4)cc(N4CCC5(CC4)OCCO5)n3n2)c1	none (no result: Phagocyt inh, CD11b adhes enh, CD11b adhes inh)
C=CCn1c(=NC(=O)c2cc(-c3cccs3)nc3ccccc23)sc2cc(S(N)(=O)=O)ccc21	none (no result: CD11b adhes enh, CD11b adhes inh, MRP resist rev)
Nc1ccc(CC2SC(=O)NC2=O)cc1 (configuration not stated)	MRP1 act 9.4
Cn1c(C(=O)O)c(CC(=O)N2CCC(Cc3ccccc3)CC2)c2ccccc21	none (no result: CD11b adhes enh, CD11b adhes inh)
CC1=NN(C(N)=S)C(=O)C1N=Nc1ccccc1C (configuration not stated)	MRP resist rev 91 (no result: Phagocyt inh, CD11b adhes enh, CD11b adhes inh)
Cc1ccc(CC2SC(=O)NC2=O)cc1Cl (configuration not stated)	MRP1 act 4.8 (no result: Phagocyt inh, CD11b adhes enh, CD11b adhes inh)
Cc1ccc(C2=CC(C)(c3ccc(C)cc3)Nc3nc(C(F)(F)F)nn32)cc1 (configuration not stated)	MRP1 act 6.0 (no result: CD11b adhes enh, CD11b adhes inh, MRP resist rev)
Cc1cc(OCC(=O)Nc2ccncc2)c(C)cc1Br	CD11b adhes inh 98
O=C(Nc1ccc(OC(F)(F)F)cc1)c1n[nH]c(Cn2cncn2)n1	MRP1 act 4.9 (no result: Phagocyt inh, CD11b adhes enh, CD11b adhes inh, MRP resist rev)
Cc1ccc(Nc2nnc(-c3ccc(N4CCOCC4)c([N+](=O)[O-])c3)c3ccccc23)cc1	MRP1 act 5.2 (no result: CD11b adhes enh, CD11b adhes inh, MRP resist rev)
CC(=O)NC1=NN(c2ccccc2)C(=O)C1	none (no result: Phagocyt inh, CD11b adhes enh, CD11b adhes inh, MRP resist rev)
Oc1cc(NCc2cccnc2)ccc1-c1nc2ccccc2o1	MRP1 act 5.0 (no result: CD11b adhes enh, CD11b adhes inh)
CCOc1ccc(NC(=O)N2CCC(n3c(=O)[nH]c4ccccc43)CC2)cc1	MRP1 act 5.6
